According to PubChem BioAssay (NCATS):
Records with an inconclusive call do not appear. Calls of active or inactive are those of the source. The call rests on the fitted dose curve; in most records, active means well fitted curve in the direction sought with a large enough effect; inconclusive means small, poorly fitted or top-dose-only effect, or another doubt; inactive means no such curve, though single readings can be large; an effect the other way counts as inactive or inconclusive.

Tests used:
[1] = target: Tumor susceptibility gene 101 protein (Homo sapiens) (UniProt Q99816); assay: qHTS Assay for Iinhibitors of HIV-1 Budding by Blocking the Interaction of PTAP/TSG101: Hit Validation (AID 651600); further: potency means the concentration at half of the fitted maximal effect; nearly all actives have a fitted effect of over 70% in size
Procedure, shortened: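 Tsg101 binding domain 10 uM + FITC-PTAP peptide 50 nM (final), 10 mM HEPES pH 7.5/0.15 M NaCl/0.01% Tween 20/3 mM EDTA/0.1 mM TCEP; 20 min RT; FP read, FITC filters.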

[2] = target: Rap guanine nucleotide exchange factor 3 (Homo sapiens) (UniProt O95398); assay: Confirmatory qHTS for antagonist of cAMP-regulated guanine nucleotide exchange factor 3 (EPAC1) (AID 1645880); conditions: EPAC1 Rap1B-BODIPY-GDP exchange, fluorescence; activity, negative = inhibition: at 115 µM (top of the series); further: nearly all actives have a fitted effect of over 55% in size; further: potency means the concentration at half of the fitted maximal effect;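 on activity, negative = inhibition: plate controls were DMSO only for no effect and full effect of the ATA control for full effect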
Procedure, shortened: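 Released BODIPY-GDP fluoresces less than Rap1-bound BODIPY-GDP; the signal is followed at 480/540 nm at 5-min intervals over 30 min, after 5 min at room temperature. Reactions contain 100 nM EPAC1, 250 nM RAP1B-BODIPY-GDP and 50 uM GDP; results are normalized to ATA and DMSO.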

[3] = target: Rap guanine nucleotide exchange factor 4 (Homo sapiens) (UniProt Q8WZA2); assay: Confirmatory qHTS for agonist of cAMP-regulated guanine nucleotide exchange factor 4 (EPAC2) (AID 1645884);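 further: nucleotide exchange releases bodipy-GDP from Rap1 and this lowers its fluorescence; nearly all actives have a fitted effect of over 65% in size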; further: potency means the concentration at half of the fitted maximal effect; on activation: on the % scale 0 is the no-effect control and ±100 the full control effect
[4] = target: Rap guanine nucleotide exchange factor 4 (Homo sapiens) (UniProt Q8WZA2); assay: Confirmatory qHTS for antagonist of cAMP-regulated guanine nucleotide exchange factor 4 (EPAC2) (AID 1645885); further: nearly all actives have a fitted effect of over 25% in size; further: potency means the concentration at half of the fitted maximal effect; on activity change, negative = inhibition: on the % scale 0 is the no-effect control and ±100 the full control effect
[5] = target: Rap guanine nucleotide exchange factor 3 (Homo sapiens) (UniProt O95398); assay: Counterscreen qHTS for antagonist of cAMP-regulated guanine nucleotide exchange factor 3 (EPAC1) (AID 1645888); further: % of control where 0% means no effect
Procedure, shortened: (§1)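 Rap1B–BODIPY-GDP (250 nM) with 50 uM GDP; compounds pin-transferred to 9.74 nM–152 uM final (activator) or from 7.32 nM upwards (inhibitor). Fluorescence Ex/Em 480/540 nm read at 5 and 30 min, then after adding cAMP or buffer, at room temperature.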

[6] = target: Rap guanine nucleotide exchange factor 3 (Homo sapiens) (UniProt O95398); assay: Counterscreen qHTS for agonist of cAMP-regulated guanine nucleotide exchange factor 3 (EPAC1) (AID 1645889); further: nearly all actives have a fitted effect of over 40% in size; further: potency means the concentration at half of the fitted maximal effect; on activation: % of control where 0% means no effect
Procedure, shortened: as §1

Chain of Tumor susceptibility gene 101 protein (Homo sapiens) (Q99816 whole entry, looked up, the tested form may be a part): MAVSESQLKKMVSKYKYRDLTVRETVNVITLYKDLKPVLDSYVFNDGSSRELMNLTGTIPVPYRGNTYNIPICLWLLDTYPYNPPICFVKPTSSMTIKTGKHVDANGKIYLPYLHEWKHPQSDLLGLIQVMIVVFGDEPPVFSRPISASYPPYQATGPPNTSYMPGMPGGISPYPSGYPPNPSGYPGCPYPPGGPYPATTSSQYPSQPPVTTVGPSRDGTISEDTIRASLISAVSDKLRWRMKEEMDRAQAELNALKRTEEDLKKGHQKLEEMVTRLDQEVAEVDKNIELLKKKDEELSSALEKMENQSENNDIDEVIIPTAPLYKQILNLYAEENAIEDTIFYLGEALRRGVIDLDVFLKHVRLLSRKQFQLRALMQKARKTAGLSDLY
Chain of Rap guanine nucleotide exchange factor 4 (Homo sapiens) (Q8WZA2 whole entry, looked up): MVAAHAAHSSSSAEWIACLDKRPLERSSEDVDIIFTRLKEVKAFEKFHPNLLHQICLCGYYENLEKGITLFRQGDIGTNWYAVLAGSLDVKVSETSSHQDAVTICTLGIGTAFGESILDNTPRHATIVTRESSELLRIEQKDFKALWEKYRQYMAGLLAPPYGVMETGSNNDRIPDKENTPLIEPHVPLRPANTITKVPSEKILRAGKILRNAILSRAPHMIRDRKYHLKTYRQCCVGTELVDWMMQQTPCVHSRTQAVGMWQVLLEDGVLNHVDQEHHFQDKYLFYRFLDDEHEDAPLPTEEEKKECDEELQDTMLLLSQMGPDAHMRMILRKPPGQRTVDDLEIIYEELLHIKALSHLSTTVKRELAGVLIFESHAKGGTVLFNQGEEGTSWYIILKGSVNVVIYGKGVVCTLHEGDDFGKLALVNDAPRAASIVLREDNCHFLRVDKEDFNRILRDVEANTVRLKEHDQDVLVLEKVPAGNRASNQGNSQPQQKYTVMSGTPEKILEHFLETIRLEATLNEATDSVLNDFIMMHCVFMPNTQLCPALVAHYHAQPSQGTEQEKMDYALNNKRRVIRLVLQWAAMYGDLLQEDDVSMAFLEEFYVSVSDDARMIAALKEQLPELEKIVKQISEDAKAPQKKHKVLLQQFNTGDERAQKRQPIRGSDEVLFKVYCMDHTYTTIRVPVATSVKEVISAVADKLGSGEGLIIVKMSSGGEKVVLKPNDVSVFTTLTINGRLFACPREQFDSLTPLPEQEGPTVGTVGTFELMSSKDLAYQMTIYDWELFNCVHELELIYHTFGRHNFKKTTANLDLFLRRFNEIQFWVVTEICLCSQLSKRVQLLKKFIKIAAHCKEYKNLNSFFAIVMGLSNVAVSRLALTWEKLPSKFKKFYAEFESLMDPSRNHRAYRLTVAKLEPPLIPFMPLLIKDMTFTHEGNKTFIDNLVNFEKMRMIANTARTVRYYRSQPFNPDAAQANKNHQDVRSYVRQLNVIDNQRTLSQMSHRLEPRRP
Chain of Rap guanine nucleotide exchange factor 3 (Homo sapiens) (O95398 whole entry, looked up): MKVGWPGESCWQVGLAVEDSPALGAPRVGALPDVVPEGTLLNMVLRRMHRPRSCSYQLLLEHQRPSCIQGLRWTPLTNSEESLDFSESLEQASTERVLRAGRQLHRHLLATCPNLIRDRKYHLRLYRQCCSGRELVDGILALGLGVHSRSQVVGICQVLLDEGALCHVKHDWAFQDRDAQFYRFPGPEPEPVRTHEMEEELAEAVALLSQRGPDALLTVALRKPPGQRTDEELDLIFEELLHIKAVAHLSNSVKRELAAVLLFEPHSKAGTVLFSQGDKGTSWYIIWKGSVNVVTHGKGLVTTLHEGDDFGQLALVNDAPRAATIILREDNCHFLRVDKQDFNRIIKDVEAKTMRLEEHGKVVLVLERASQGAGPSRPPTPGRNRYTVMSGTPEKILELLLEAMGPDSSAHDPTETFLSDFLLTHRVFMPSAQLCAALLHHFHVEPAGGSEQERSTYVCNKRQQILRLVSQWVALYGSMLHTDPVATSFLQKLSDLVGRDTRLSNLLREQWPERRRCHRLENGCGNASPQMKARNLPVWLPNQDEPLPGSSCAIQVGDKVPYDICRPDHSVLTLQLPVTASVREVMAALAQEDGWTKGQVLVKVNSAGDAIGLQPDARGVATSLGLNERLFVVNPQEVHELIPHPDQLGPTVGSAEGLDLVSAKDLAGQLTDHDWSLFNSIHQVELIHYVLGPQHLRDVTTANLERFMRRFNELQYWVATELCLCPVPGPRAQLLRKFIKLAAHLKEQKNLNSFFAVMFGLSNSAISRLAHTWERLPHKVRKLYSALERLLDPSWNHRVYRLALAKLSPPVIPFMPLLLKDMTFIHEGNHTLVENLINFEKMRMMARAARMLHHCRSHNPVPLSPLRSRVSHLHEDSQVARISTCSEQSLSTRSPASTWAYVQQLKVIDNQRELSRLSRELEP

Cc1nc2ccccc2n2c(O)c(CC(=O)O)cc12
active: Potency [1] 14.6 µM | Potency [3] 112 µM | Potency [6] 44.7 µM
inactive: Potency [2] | Potency [4] | Potency [5]

Cn1cc(/C=C2\SC(=S)N(NC(=O)c3ccccc3Cl)C2=O)c2ccccc21
inactive: Potency [2] | Potency [4] | Potency [5]
active: Potency [3] 100 µM | Potency [6] 63.1 µM

Cc1n[nH]c(C)c1N1C(=O)c2cccc3c(N4CCCCCC4)ccc(c23)C1=O
active: Potency [1] 20.6 µM | Potency [3] 112 µM | Potency [6] 12.6 µM
inactive: Potency [2] | Potency [4] | Potency [5]

O=C1c2cccc3c(N4CCCCC4)ccc(c23)C(=O)N1c1ccc(O)cc1
inactive: Potency [2] | Potency [4] | Potency [5] | Potency [6]
active: Potency [3] 112 µM

CN(C)c1ccc(/C=C2\SC(=S)N(Nc3ncc(C(F)(F)F)cc3Cl)C2=O)cc1
active: Potency [3] 112 µM | Potency [4] 16.9 µM | Potency [6] 17.8 µM
inactive: Potency [2] | Potency [5]

Cc1ccc2[nH]cc(/C=C/c3cc[n+](C)cc3)c2c1
active: Potency [3] 112 µM | Potency [6] 56.2 µM
inactive: Potency [2] | Potency [4] | Potency [5]

O=C(O)c1ccccc1C1=Nc2ccc(O)cc2Oc2cc(O)ccc21
inactive: Potency [2] | activation [3] 14.2% [at 17.1 µM, percent relative to cAMP agonist control] | Potency [4] | activity change, negative = inhibition [5] -1.01% [at 30.8 µM]
active: Potency [1] 13 µM | Potency [6] 15.8 µM

CC1=Nc2ccccc2/C1=C\c1nc(-c2ccccc2)oc1O
inactive: Potency [2] | activation [3] 7.61% [at 17.1 µM, percent relative to cAMP agonist control] | Potency [4] | activity change, negative = inhibition [5] -10.6% [at 30.8 µM] | activation [6] 18.1% [at 30.8 µM]

COC(=O)c1c(NC(=O)c2ccc(S(=O)(=O)N(C)C3CCCCC3)cc2)sc2c1CCN(C)C2
active: Potency [6] 89.1 µM
inactive: Potency [2] | Potency [3] | Potency [4] | Potency [5]

Cc1ccc(N=Cc2sc(O)c3ccccc23)c(C)c1
inactive: Potency [2] | activation [3] -3.2% [at 17.1 µM, percent relative to cAMP agonist control] | Potency [4] | activity change, negative = inhibition [5] -0.317% [at 30.8 µM] | activation [6] 10.3% [at 30.8 µM]

CCCN1C(=O)c2cccc3c(N4CCCCC4)ccc(c23)C1=O
inactive: Potency [2] | Potency [4] | Potency [5]
active: Potency [3] 100 µM | Potency [6] 39.8 µM

CCN(CC)c1ccc2cc(C=O)c(=O)oc2c1
inactive: Potency [2] | activation [3] 6.38% [at 17.1 µM, percent relative to cAMP agonist control] | Potency [4] | activity change, negative = inhibition [5] 96.9% [at 30.8 µM]
active: Potency [6] 12.6 µM

COc1ccc(C)cc1CN1C(=O)c2ccccc2C1=O
inactive: Potency [2] | activation [3] -0.218% [at 17.1 µM, percent relative to cAMP agonist control] | Potency [4] | activity change, negative = inhibition [5] -7.92% [at 30.8 µM] | activation [6] 12.1% [at 30.8 µM]

O=c1oc2ccc(Cl)cc2nc1/C=C(\O)c1cccs1
inactive: Potency [2] | activation [3] 14.5% [at 17.1 µM, percent relative to cAMP agonist control] | Potency [4] | activity change, negative = inhibition [5] 7.64% [at 30.8 µM] | activation [6] 11.4% [at 30.8 µM]

Cc1ccc(S(=O)(=O)N2CCN(C(=O)c3ccc4c(c3)OCO4)CC2)cc1
inactive: Potency [2] | activation [3] 0.378% [at 17.1 µM, percent relative to cAMP agonist control] | Potency [4] | activity change, negative = inhibition [5] -2% [at 30.8 µM] | activation [6] 24.8% [at 30.8 µM]

O=C1CCNc2ccc(-c3ccccc3)cc21
active: Potency [1] 8.19 µM | Potency [3] 112 µM | Potency [6] 56.2 µM
inactive: Potency [2] | Potency [4] | Potency [5]

Cc1[nH]c2ccccc2c1C(c1ccccc1)c1ccc(Cl)s1 (stereo not drawn)
inactive: Potency [2] | Potency [3] | Potency [4] | Potency [5] | Potency [6]

COc1ccccc1CNc1cc(C)nc2nc(-c3ccc(C)cc3)nn12
inactive: Potency [2] | Potency [3] | Potency [4] | Potency [5] | Potency [6]

COc1ccc(CN(C)C(=O)CC(c2ccccc2)c2ccccc2)cc1
inactive: Potency [2] | Potency [3] | Potency [4] | Potency [5] | Potency [6]

CCOC(=O)C1=C(C)N=c2s/c(=C/c3ccc(OCC(=O)O)c(OC)c3)c(=O)n2C1c1ccc(Cl)cc1 (stereo not drawn)
inactive: Potency [2] | Potency [3] | Potency [4] | Potency [5] | Potency [6]

COc1cc(/C=C(\C#N)c2nc3ccccc3o2)ccc1O
inactive: Potency [2] | activation [3] 7.08% [at 17.1 µM, percent relative to cAMP agonist control] | Potency [4] | activity change, negative = inhibition [5] 3.99% [at 30.8 µM] | activation [6] 23.5% [at 30.8 µM]

CN1/C(=C/C=C(C#N)C#N)C(C)(C)c2ccccc21
inactive: Potency [2] | activation [3] -11.9% [at 17.1 µM, percent relative to cAMP agonist control] | Potency [4] | activity change, negative = inhibition [5] 214% [at 30.8 µM] | activation [6] -347% [at 30.8 µM]

CC(C)CCn1c(Oc2ccccc2F)nc2c1c(=O)n(C)c(=O)n2C
inactive: Potency [2] | Potency [3] | Potency [4] | Potency [5] | Potency [6]

COc1ccc(NC2c3ccccc3C(=O)N2c2ccccn2)cc1Cl (stereo not drawn)
inactive: Potency [2] | Potency [3] | Potency [4] | Potency [5] | Potency [6]

O=c1oc2cc(O)ccc2cc1-c1nnc(Nc2ccccc2F)s1
active: Potency [3] 14.1 µM | Potency [4] 3.38 µM | Potency [6] 3.55 µM
inactive: Potency [2] | Potency [5]

COC(=O)c1cc(NC(=O)c2ccccc2)c(=O)oc1C/C=N\OCc1ccc(Cl)cc1Cl
inactive: Potency [2] | activation [3] -1.43% [at 17.1 µM, percent relative to cAMP agonist control] | Potency [4] | activity change, negative = inhibition [5] -10.8% [at 30.8 µM] | activation [6] 26% [at 30.8 µM]

COc1ccc(NC(=O)/C(C#N)=C\c2ccc(OCc3ccc(C(=O)O)cc3)c(OC)c2)cc1
active: Potency [2] 67.5 µM
inactive: Potency [3] | Potency [4] | Potency [5] | Potency [6]

O=C(c1ccco1)N1CCN(c2cc(=O)n(C3CCCCC3)c(=O)[nH]2)CC1
inactive: Potency [2] | Potency [3] | Potency [4] | Potency [5] | Potency [6]

Cc1ccc2c(c1C)OC(=O)CC2c1ccccc1 (stereo not drawn)
inactive: Potency [2] | Potency [3] | Potency [4] | Potency [5] | Potency [6]

CCOc1cccc2sc(N3CCN(C(=O)C(C)(C)C)CC3)nc12
inactive: Potency [2] | Potency [3] | outcome [4] inactive [at 12.7 µM] | Potency [6]
